Data as given in PubChem BioAssay (EPA / NIEHS).
The source made the active and inactive calls. How the source made its calls: active means hit-call score of the fitted dose curve at least 0.9, where 1 is the maximum; inactive means score below 0.9.

The molecules below were run on adenosine kinase (ADK) gene, ADK (gene 132) (assay: LTEA_HepaRG_ADK: Life Technologies and Expression Analysis (LTEA) Assay for adenosine kinase (ADK) gene using HepaRG (AID 2283471)). Settings: mRNA level, 48 h; actives raise or lower the signal.
Procedure: LTEA_HepaRG is a cell based, multiplexed-readout assay that uses HepaRG, a human liver cell line, with measurements taken at 48 hours after chemical dosing on a 96-well plate.LTEA_HepaRG_ADK is one of 102 assay component(s) measured in the LTEA HepaRG cell culture assay. It is a marker of Steatosis.Data from the assay component LTEA_HepaRG_ADK was analyzed into 1 endpoint. This assay endpoint, LTEA_HepaRG_ADK, was analyzed with bidirectional fitting relative to DMSO as the negative control and baseline of activity. Using a type of inducible reporter, measures of mRNA induction for gain or loss-of-signal activity can be used to understand regulation of transcription factor activity. To generalize the intended target to other relatable targets, this assay endpoint is annotated to the kinase intended target family, where the subfamily is steatosis.
A total of 1060 chemcials from the ToxCast library were tested in eight-point concentration-response experiments. Cell culture and cytotoxicity assays were conducted at Thermo Fisher Scientific's Custom Services facility (Madison, WI). A single lot of human HepaRG cells (Thermo Fisher Scientific, Frederick, MD) was used for the cell culture experiments. 96-well format collagen type I coated plates of human HepaRG cells were prepared using established methods. Briefly, cryopreserved HepaRG cells were thawed, plated at a density of approximately 100,000 cells/well in HepaRG Thaw, Plate, and General Purpose media (HPRG770, Thermo Fisher Scientific), and incubated for 48 hours. 0.5% DMSO was selected as vehicle control to balance the requisite need of DMSO in HepaRG cultures to maintain differentiation (for example, baseline metabolism, proportions of hepatocytes vs. cholangiocytes), while enabling further hepatic receptor pathway activation (for example, PXR and CAR) in response to chemical exposure. 48 hours after plating, the culture medium was replaced with HepaRG Serum-Free Incudtion Media. Cells were exposed to each test chemical in duplicate and maintained in CO2 incubators for another 48 hours. Chemical plates were thawed to room temperature and 200x concentrations of treatment groups were prepared. 8-point conentration-reponse curves were made with the highest exposure at 100 uM, followed by half-log dilutions, all in 0.5% DMSO. Each test plate contained variouse controls, induction positive controls (1mM phenobarbital), cytotoxicity positive controls ([…] aflatoxin B1), vehicle controls (0.5% DMSO), and total lysis controls (0.5% DMSO). Cell morphology images were taken using an Essen IncuCyte FLR automated microscope, with six 96-well plates imaged in about 24 minutes. Images were captured and exported and JPEG files. Spent culture media was transfered to black-well plates for the LDH assay, and remaining media was sorted at -80 C for later use. Cells were treated with RLT buffer and frozen until shipped for gene expression analysis. Total RNA was isolated from the cell suspension in 75 uL of Buffer RLT (Qiagen, Germantown, MD 20874) by Quintiles/Expression Analysis (Durham, NC) using a custom isolation procedure. Total RNA from each plate well was transferred to a preamplification plate. Fluidigm's 96.96 Dynamic ArrayTM (Fluidigm, Amsterdam, the Netherlands) technology was used for gene expression analyses by quantitative reverse transcription polymerase chain reaction (qRT-PCR, performed by Quintiles/Expression Analysis, Durham, NC)89. Standard TaqManTM Assays (Applied Biosystems/ThermoFisher Scientific, Foster City, CA) were used to assess the expression of 93 genes selected based on their selectivity and sensitivity to important hepatic receptors known to be modulated by environmental chemicals; importance in human hepatocyte functionality; and hepatotoxicity. […]

Row | Compound | AC50 | outcome
1 | COc1ccc(OC(F)(F)F)cc1CN[C@H]1CCCN[C@H]1c1ccccc1 | 79.3 µM (active) | 
2 | CCCCCCCC(=O)OC |  | inactive
3 | c1ccc2occc2c1 |  | inactive
4 | CCCCC(CC)COC(=O)CCCCCCCC(=O)OCC(CC)CCCC (stereo not given) |  | inactive
5 | CN(C)CCCN1c2ccccc2Sc2ccc(Cl)cc21 | 90.5 µM (active) | 
6 | Nc1nc(=S)c2[nH]cnc2[nH]1 |  | inactive
7 | CO[C@@H]1COCC[C@@H]1N[C@@H]1CC[C@@](C(=O)N2CCc3ncc(C(F)(F)F)cc3C2)(C(C)C)C1 |  | inactive
8 | CC(=O)S[C@H](C(=O)N[C@H]1Cc2ccccc2[C@H]2CCC[C@@H](C(=O)O)N2C1=O)C(C)C |  | inactive
9 | NCCOCCOCCN |  | inactive
10 | S=c1[nH]c2ccccc2s1 |  | inactive
11 | O=C1O[C@H]([C@H](O)CO)C(O)=C1O |  | inactive
12 | CC(=O)[C@@]1(O)CC[C@H]2[C@@H]3CCC4=CC(=O)CC[C@]4(C)[C@H]3CC[C@@]21C |  | inactive
13 | CSc1ccc(Oc2ccc(S(N)(=O)=O)cc2CN(C)C)cc1C |  | inactive
14 | CC1=C(C)S(=O)(=O)CCS1(=O)=O | 0.277 µM (active) | 
15 | CCCCCCC(CCCCCCCCCCC(=O)OCC(COC(C)=O)OC(C)=O)OC(C)=O (stereo not given) |  | inactive
16 | CC(=O)O |  | inactive
17 | CCCCC(CC)CO (stereo not given) |  | inactive
18 | CC(C)OC(=O)C(C)(C)Oc1ccc(C(=O)c2ccc(Cl)cc2)cc1 |  | inactive
19 | CC(C)(O)c1ccc(CNC(=O)c2cccnc2Oc2ccc(F)cc2)cc1 |  | inactive
20 | COC(=O)[C@H]1[C@H]2C[C@@H]3c4[nH]c5cc(OC)ccc5c4CCN3C[C@H]2C[C@@H](OC(=O)c2cc(OC)c(OC)c(OC)c2)[C@@H]1OC |  | inactive

Row | Compound | AC50 | outcome
21 | N[C@@H](Cc1c[nH]c2ccccc12)C(=O)O |  | inactive
22 | O=C(Oc1ccccc1)c1cccc(C(=O)Oc2ccccc2)c1 |  | inactive
23 | O=C(O)CC(O)(CC(=O)O)C(=O)O |  | inactive
24 | CN(C)CCCN(C)CCCN(C)C |  | inactive
25 | Cn1cnc2c1c(=O)[nH]c(=O)n2C |  | inactive
26 | O=C1OC(c2ccc(O)cc2)(c2ccc(O)cc2)c2ccccc21 |  | inactive
27 | O=C(O)c1cccnc1 |  | inactive
28 | OCC(O)CO |  | inactive
29 | NC=O |  | inactive
30 | COC(=O)CCCC(=O)OC |  | inactive
31 | CCCC[C@H]1CN(CC2CCOCC2)C(=O)OC12CCN(C1(C)CCN(C(=O)c3c(C)ncnc3C)CC1)CC2 |  | inactive
32 | CCCC(=O)O |  | inactive
33 | O=[Si]=O |  | inactive
34 | CC1(C)C(=O)NC(=O)N1CO |  | inactive
35 | C#CC(O)C(CC)CCCC (stereo not given) |  | inactive
36 | O=Cc1ccccc1C=O |  | inactive
37 | CC(=O)CC(c1ccccc1)c1c(O)c2ccccc2oc1=O (stereo not given) |  | inactive
38 | O=C(N[C@@H](c1ccccc1)[C@@H]1CCCCN1)c1cccc(C(F)(F)F)c1Cl | 78.2 µM (active) | 
39 | NC(=Nc1ccccc1)Nc1ccccc1 |  | inactive
40 | CC(C)NCC(O)c1ccc(O)c(O)c1 (stereo not given) |  | inactive
